Records with an inconclusive call do not appear. Entries that show only a call come without a potency. Some compounds were tested as several samples or in several runs, with calls that do not always agree. Activity calls are given as the source filed them. The call rests on the fitted dose curve.
Test: qHTS assay to identify small molecule agonists of the AP-1 signaling pathway - cell viability counter screen (AID 1159525); further: nearly all actives have a fitted effect of over 55% in size
Conditions: ME-180 (cervical carcinoma) AP-1-bla cells viability, ATP luminescence, 5 h; series mostly up to 76.8 µM
Excerpt: National Center for Advancing Translational Sciences [NCATS]
NIH Chemical Genomics Center [NCGC]
U.S. Environmental Protection Agency [EPA]
National Institutes of Environmental Health Sciences [NIEHS]
National Toxicology Program [NTP]
U.S. Food and Drug Administration [FDA]
Activator protein-1 (AP-1), a transcription factor, plays an important role in tumor genesis by regulating genes involved in cell proliferation, differentiation, apoptosis, and angiogenesis. AP-1 activity is induced by a complex network of signaling pathways that involves extracellular signals, such as growth factors. The AP-1 protein complex formed from c-Fos and c-Jun binding to the AP-1 response element results in transcriptional activation of genes containing such elements within their promoter.
Low molecular weight molecules have been discovered and developed to modulate various components of these signaling pathways, for example, MAP kinase inhibitors. However, many points of pathway modulation remain untested due to the lack of chemical probes making this signaling locus of general interest.
Using a beta-lactamase reporter-gene under control of the AP-1 response element, a cell-based assay [CellSensor(TM) AP-1-bla ME-180 developed by Invitrogen Corp.] was used to measure EGF-induced signaling. The Tox21 10K library compounds were measured for their ability to positively modulate the action of EC50 EGF on reporter gene activity. Compounds were screened in a 15-pt titration series in 1536-well format. The cytotoxicity of the Tox21 compound library against this cell line was tested in parallel by measuring the intra cellular ATP content in the same wells.
Tox21 Assay Protocol Summary:
2500 cells/5uL in Opti-MEM medium containing 0.5% dialyzed FBS, 0.1 mM NEAA, 1 mM sodium pyruvate and 10 mM HEPES was dispensed into 1536-well black wall/clear bottom plates using a Multidrop dispenser and cells were cultured at 37 degrees Celsius overnight. Next day 23 nL of compounds dissolved in DMSO, positive controls or DMSO were delivered to each well using a pin tool. The plates were incubated at 37 degrees Celsius for 5 hours. 1 uL of LiveBLAzerTM B/G FRET substrate (Solution A+B+C+D) was added to each well using a Flying Reagent Dispenser. After incubated at room temperature for 2.5 hours the plates were measured on an EnVision plate reader at Excitation 405nm, Emission1=460nm and Emission 2=530nm. The %Activity was determined from the ratio of 460nm/530nm.
After the plates were read for Beta-Lactamase assay on Envision; 3 ul Cell Titer Glo (Promega) was added to measure the cytotoxicity and the plates were then incubated at RT in dark for 30 min. The luminescence was read on ViewLux (Perkin Elmer, Shelton, CT) using 6 sec exposure. ViewLux data was expressed as relative luminescence units.
For primary data analysis, raw plate reads for each titration point were first normalized relative to […] EGF control (100%) and DMSO only wells (basal, 0%).
For primary data analysis for viability assay, raw plate reads for each titration point were first normalized Tetra n-octyl ammonium bromide control (-100%) and DMSO (control, 100%).
Potency means the concentration at half of the fitted maximal effect.

Compound	Potency
Cc1ccc(C(=O)c2cc(O)c(O)c([N+](=O)[O-])c2)cc1	inactive
O=[N+]([O-])c1ccc2c(c1)Cc1ccccc1-2	inactive
CCCCCCCCCCCO	inactive
COC(C)COC(C)COC(C)CO (stereo not given)	inactive
NNc1ccc(C(=O)O)cc1	inactive
Cc1c(C(N)=O)cc([N+](=O)[O-])cc1[N+](=O)[O-]	inactive
CC(C)OC=O	inactive
O=C1c2cccc(O)c2C(=O)c2c(O)cccc21	inactive
O=C(COc1ccc(Cl)cc1)N1CCN(Cc2ccc3c(c2)OCO3)CC1	inactive
C[C@]12CC[C@H]3[C@@H](CCC4=CC(=O)CC[C@@]43C)[C@@H]1CC[C@@H]2C(=O)CO	inactive
Nc1ccc(Nc2ccccc2)cc1	inactive
CN1C(C(=O)Nc2ccccn2)=C(O)c2ccccc2S1(=O)=O	inactive
CC(C)OB(OC(C)C)OC(C)C	inactive
CC(C)(C)NC(=O)[C@H]1CC[C@H]2[C@@H]3CC[C@H]4NC(=O)C=C[C@]4(C)[C@H]3CC[C@]12C	inactive
CN(C)CCN(Cc1cccs1)c1ccccn1	inactive
CCC(C)(O)CCCC(C)C (stereo not given)	inactive
CC(=O)CC/C=C(\C)CCC=C(C)C	inactive
COc1ccccc1/C=C/C=O	inactive
C#C[C@]1(O)CC[C@H]2[C@@H]3CCC4=Cc5oncc5C[C@]4(C)[C@H]3CC[C@@]21C	54.9 µM (active) and inactive
Cc1ccc2c(n1)Oc1ccc(C(C)C(=O)OCC(=O)N(C)C)cc1C2 (stereo not given)	inactive

Compound	Potency
O=S(=O)(O)c1ccc(O)cc1	inactive
Nc1ccc(Cl)cc1Cl	inactive
CCCCCCCCCC(=O)OC	inactive
CN(C)C(=N)N=C(N)N	inactive
COC(=O)CCC(=O)OC	inactive
COC(=O)c1ccccc1	inactive
NC=O	inactive
O=Cc1ccccc1O	inactive
CCCCOCCOCCO	inactive
Nc1ncnc2nc[nH]c12	inactive
O=P(O)(O)O	inactive
OC[C@H]1O[C@@H]2O[C@H]3[C@H](O)[C@@H](O)[C@@H](O[C@H]4[C@H](O)[C@@H](O)[C@@H](O[C@H]5[C@H](O)[C@@H](O)[C@@H](O[C@H]6[C@H](O)[C@@H](O)[C@@H](O[C@H]7[C@H](O)[C@@H](O)[C@@H](O[C@H]8[C@H](O)[C@@H](O)[C@@H](O[C@H]1[C@H](O)[C@H]2O)O[C@@H]8CO)O[C@@H]7CO)O[C@@H]6CO)O[C@@H]5CO)O[C@@H]4CO)O[C@@H]3CO	inactive
Cc1cccc(N(C)C(=S)Oc2ccc3ccccc3c2)c1	inactive
CCCCC/C=C/C=C/C=O	inactive
Cc1cccc([N+](=O)[O-])c1C	inactive
c1ccc2c(c1)c1cccc3ccc4cccc2c4c31	inactive
O=CCc1ccccc1	inactive
Nc1ccccc1N	inactive
CC(C)Oc1ccc2c(=O)c(-c3ccccc3)coc2c1	inactive
C=CC(C)(CCC=C(C)C)OC(C)=O (stereo not given)	inactive

Reference: PubChem BioAssay (Tox21)
